Source: PubChem BioAssay
TRPML1 ag – activates the human TRPML1 channel; TRPML1-expressing cells, Ca2+ dye fluorescence, FDSS; activation, % (test concentration not listed); actives 0.12% (n = 410,000); AID 624414; in the data active = activation above about 50%; inconclusive = mostly about 30% to 49%
Target sequence (Q9GZU1 whole entry, looked up): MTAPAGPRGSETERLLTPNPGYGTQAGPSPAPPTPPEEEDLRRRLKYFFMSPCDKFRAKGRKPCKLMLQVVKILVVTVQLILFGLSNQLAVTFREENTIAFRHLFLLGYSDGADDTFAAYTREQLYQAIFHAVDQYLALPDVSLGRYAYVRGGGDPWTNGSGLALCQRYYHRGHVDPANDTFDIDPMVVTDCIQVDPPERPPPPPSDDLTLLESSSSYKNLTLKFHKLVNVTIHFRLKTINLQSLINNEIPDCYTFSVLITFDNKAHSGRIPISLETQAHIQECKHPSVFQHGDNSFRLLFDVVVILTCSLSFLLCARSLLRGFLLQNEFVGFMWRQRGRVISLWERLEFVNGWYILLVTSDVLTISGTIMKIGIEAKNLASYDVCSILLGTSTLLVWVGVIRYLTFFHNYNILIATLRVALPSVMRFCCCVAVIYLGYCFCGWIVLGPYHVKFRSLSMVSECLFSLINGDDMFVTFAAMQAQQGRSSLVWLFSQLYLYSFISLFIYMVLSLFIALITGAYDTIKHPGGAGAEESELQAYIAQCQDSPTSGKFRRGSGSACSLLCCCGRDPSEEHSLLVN
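In this qHTS format, compounds were pin-transferred onto Ca8-dye-loaded TRPML1-DL cells induced with Tet overnight, and intracellular Ca2+ fluorescence was recorded kinetically for 110 s after a 10 s baseline. A subsequent 4uM final 54-4 (EC80) addition followed by a second 110 s read served as the antagonist phase.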
TRHR enhancer-1 – allosterically enhances the human TRH receptor; actives 0.66% (n = 360,000); enhancement, % at 2 µM; TRHR cells, fluo-8 calcium fluorescence, EC20 TRH enhancement; AID 493056; P34981; in the data active = enhancement above about 30%
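TRHR-expressing cells loaded with fluo-8 calcium dye were read kinetically (ex 480/em 530) during compound addition, then stimulated with an EC20 of TRH (10 nM final). Enhancement of the Gq-mediated intracellular calcium response was scored.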
TRHR agonist-1 – activates the human TRH receptor | P34981 | TRHR cells, calcium flux fluo-8, FDSS agonist mode | activation, % at 2 µM | actives 0.18% (n = 360,000); in the data active = activation above about 30%
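Read-out: compound-evoked intracellular calcium rise in TRHR cells, fluo-8 dye, kinetic FDSS fluorescence at 1 s/cycle following a 10-cycle baseline. Cells cultured overnight before dye loading (30 min–1.5 h, RT).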
TRPML1 blocker – blocks the human TRPML1 channel. Q9GZU1. actives 0.02% (n = 390,000). activity change, negative = inhibition, % (no concentration beside the values). AID 624415. TRPML1-inducible cells, Ca2+ dye fluorescence, FDSS; stronger effect = lower value; inhibition of EC80 agonist-evoked calcium signal; in the data active = activity change below about -50%; inconclusive = between about -30% and that limit;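 note: stimulus is agonist 54-4 at its EC80 concentration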
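Calcium fluorescence in TRPML1-DL cells induced overnight with Tet: a 110 s read after compound pin addition, then a 110 s antagonist read after challenge with 54-4 at 4 uM final (EC80).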
PTAP TSG101 blk – blocks PTAP/TSG101 interaction to inhibit HIV-1 budding; Fluorescence polarization, FITC-PTAP peptide / Tsg101 binding; Potency, µM (highest dose often 115 µM), usual class: inhibitors; 340,000 tested, under 10 active; Q99816; active = well fitted inhibition curve with a large enough effect in the main read-out, with a control signal flat, not every such curve was filed as active; inconclusive = small, poorly fitted or top-dose-only effect, or effect the other way, or a change in a side signal; inactive = no such curve, though single readings can be large or run the other way
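Tsg101 binding domain (10 uM final) was mixed with compound and a FITC-labeled PTAP peptide (50 nM final) in HEPES pH 7.5 buffer with NaCl, Tween 20, EDTA and TCEP; fluorescence polarization was read after 20 min at r.t.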
TRHR enhancer-2 – confirmation of human TRH receptor allosteric enhancers; 970 tested, under 10 active; activity change, negative = inhibition, % at 46.1 µM; TRH receptor cell assay, enhancer confirmation qHTS; shares compounds with TRHR enhancer-1;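 note: compound effect scored on response to added TRH at EC20 of 10 nM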
TRHR agonist-2 – confirmation of human TRH receptor agonists. actives 8% (n = 970). TRHR-expressing cells, agonist activation read-out. Potency, µM (titrated, usually from 46.1 µM), actives largely listed as activators. shares compounds with TRHR enhancer-1; note: nearly all actives have a fitted effect of over 75% in size
Hits are given with their value; n = inactive; u = inconclusive; x = not tested or not shown; ! = a repeat was not active. Compounds with a hit are over-represented: about 0.81% of the library has one in this group of screens. Unless noted, calls come from the whole dose curve; as a rule, active = well fitted curve in the direction sought with a large enough effect; inconclusive = small, poorly fitted or top-dose-only effect, or another doubt; inactive = no such curve, though single readings can be large; an effect the other way counts as inactive or inconclusive.

SMILES | TRPML1 ag | TRHR enhancer-1 | TRHR agonist-1 | TRPML1 blocker | PTAP TSG101 blk | TRHR enhancer-2 | TRHR agonist-2
COc1ccc(OC)c(CCNC(=O)CCCc2nnc3n(C)c(=O)c4sccc4n23)c1 | n | 56! | n | n | n | n | n
Cc1csc(NC(=O)c2sc3nc(-c4cccs4)ccc3c2N)n1 | u | n | 51 | n | u | n | 10µM
CCOc1ccc(NC(=O)c2cn(-c3ccc(OCC)cc3)c(=O)c3cc(OC)c(OC)cc23)cc1 | n | n | n | n | n | x | x
CCOC1=C/C(=C/c2c(N)n3nc(CC(=O)N4CCCCC4)sc3nc2=O)C=CC1=O | n | n | 61 | n | n | n | 16µM
COCCNC(=O)C(c1ccc(OC)cc1)N(C(=O)Cn1nnc2ccccc21)c1cccnc1 (configuration not stated) | n | 42 | n | n | n | n | n
CCOC(=O)c1[nH]c(C)c(C(=O)N(CC)CC)c1C | n | 52 | n | n | n | n | n
CCCCNC(=O)c1cn(-c2ccc(OCC)cc2)c(=O)c2cc(OC)c(OC)cc12 | n | 47 | n | n | n | n | n
COc1ccc(CNC(=O)CN(C(=O)CCC(=O)Nc2ccccn2)c2cccc(C)c2)cc1 | n | 44 | n | n | n | n | n
O=C(N/N=C/c1coc2ccccc2c1=O)c1cccc([N+](=O)[O-])c1 | n | 61 | n | n | n | u | n
Cc1c(-n2cc(C(=O)c3ccccc3O)cc(C#N)c2=O)c(=O)n(-c2ccccc2)n1C | n | n | 42 | n | n | n | u
CC(=O)c1c(C)[nH]c(C(=O)CN2CCN(S(=O)(=O)c3ccccc3[N+](=O)[O-])CC2)c1C | n | 45 | n | n | n | n | n
Cc1c(NC(=O)COC(=O)c2c3c(nc4ccccc24)CCCC3)c(=O)n(-c2ccccc2)n1C | n | n | n | n | n | x | x
Cc1cnn(-c2cc(N/N=C/c3ccccc3)ncn2)c1 | n | n | n | n | n | x | x
CCOC(=O)/C(C#N)=C(C)/C=C1\Sc2ccccc2N1CC | 52 | n | 33 | n | u | n | 21µM
CS(=O)(=O)c1ccc(Cl)c(NC(=O)CN2CCCC2c2ccc3c(c2)OCCCO3)c1 (configuration not stated) | n | 46 | n | n | n | n | n
O=C(O)c1ccc(NS(=O)(=O)c2ccc3c(c2)OCCO3)cc1 | n | n | n | n | n | x | x
Oc1c(C=C2N=c3ccccc3=N2)sc(=S)n1C1CCCCC1 | n | 41! | n | n | n | n | n
O=[N+]([O-])/C=C\c1ccc(N2CCCC2)c(F)c1 | u | n | 73 | n | n | n | u
CC(=O)Nc1sc(C)c(C)c1C(=O)OCC(=O)Nc1cc(S(C)(=O)=O)ccc1Cl | x | n | n | x | n | x | x
CCc1ccc(C(C(=O)NCCOC)N(C(=O)Cn2nnc3ccccc32)c2cccnc2)cc1 (configuration not stated) | n | n | n | n | n | x | x
COc1ccc(-n2ncc(C(C)NS(=O)(=O)c3ccc(C(C)=O)cc3)c2C)cc1 (configuration not stated) | n | n | n | n | x | x | x
CCc1cc(C(=O)/C=C/c2cc3c(cc2C)OCCO3)c(O)cc1O | n | x | x | x | x | x | x
O=C(NN1C(=O)/C(=C/c2ccc(O)c(O)c2)SC1=S)c1ccccc1 | n | n | n | n | n | u | u
Cc1[nH]nc2c1C1(C(=O)Nc3ccc([N+](=O)[O-])cc31)C(C#N)=C(N)O2 (configuration not stated) | n | 116 | n | n | n | n | n
CC(CCc1ccccc1)NC(=O)Cn1cccc1C(=O)c1ccccc1 (configuration not stated) | n | 46 | n | n | n | u | n
SMILES | TRPML1 ag | TRHR enhancer-1 | TRHR agonist-1 | TRPML1 blocker | PTAP TSG101 blk | TRHR enhancer-2 | TRHR agonist-2
O=C(COc1ccccc1C(=O)Nc1ccccc1)Nc1cccc(Br)c1 | n | x | x | x | x | x | x
Cc1cccc(-n2ncc3c(NCCCN4CCCC4=O)ncnc32)c1 | n | n | n | n | n | x | x
CCCNC(=O)C(=O)NCC1CCCN1CC (configuration not stated) | n | n | n | n | n | x | x
CCCS(=O)(=O)N1CCN(S(=O)(=O)c2ccccc2[N+](=O)[O-])CC1 | n | n | n | n | n | x | x
CC(=O)Nc1ccc(S(=O)(=O)NCCC(=O)OCC(=O)N2CCN(C(=O)c3ccco3)CC2)cc1 | n | 46 | n | n | n | n | n
Cn1c(=O)c2sccc2n2c(CCCC(=O)NCc3cccnc3)nnc12 | n | 42 | n | n | n | n | n
O=C(c1ccc(CSc2nc3ccncc3n2Cc2ccccc2F)cc1)N1CCCCC1 | n | 58 | n | n | x | n | n
Nc1c(C(=O)C2CC2)sc2nc(-c3ccccc3)cc(C(F)(F)F)c12 | u | n | 43 | n | u | n | 8.2µM
COc1ccc(Oc2nccc(OC)c2C#N)cc1 | n | 43 | n | n | n | n | n
Brc1cc2c(cc1CSc1ncccn1)OCO2 | n | 46 | n | n | n | n | n
O=C(NC1CCCCCC1)c1ccc(=O)n(Cc2ccccc2)n1 | n | 55 | n | n | n | n | n
NS(=O)(=O)c1ccc(NC(=O)COC(=O)c2cn(-c3ccccc3)nc2-c2ccc(F)cc2)cc1 | n | 45 | n | n | n | n | u
COc1cccc(C2CC(C(F)(F)F)n3ncc(C(=O)NC(C)(C)C)c3N2)c1 (configuration not stated) | n | n | n | n | n | x | x
CCN1C(=O)c2cccc3c(S(=O)(=O)NCc4ccccc4)ccc1c23 | n | n | n | n | n | x | x
COC(=O)c1[nH]c2ccccc2c1NS(=O)(=O)c1ccc(F)c(C)c1 | n | 44 | n | n | n | n | n
Cc1ccc2c(/C=C/c3ccc(N(C)C)cc3)ccnc2c1C | n | x | x | x | x | x | x
CSc1ccc(/C=C2\C=Cc3ccc([N+](=O)[O-])cc32)cc1 | n | x | x | x | x | x | x
COC1=C/C(=C/c2c(N)n3nc(CC(=O)N4CCCCC4)sc3nc2=O)C=CC1=O | n | n | n | n | n | x | x
CCCN1C(=O)c2ccccc2NC1c1ccc(Cl)c(Cl)c1 (configuration not stated) | n | 74 | n | n | n | n | n
C[N+](C)(C)c1ccc(/C=C/c2ccnc3ccccc23)cc1 | n | x | x | x | x | x | x
CC(=O)Nc1ccc(/C=C/c2ccnc3ccccc23)cc1 | n | x | x | x | x | x | x
CCc1ccccc1NC(=O)Cn1nc(C(F)(F)F)c2c1CCCC2 | n | n | n | n | x | x | x
COC(=O)c1ccc(NC(=O)C(=O)c2c[nH]c3ccccc23)cc1 | n | n | n | n | n | x | x
O=C(/C=C/c1ccccc1)NC(N1CCOCC1)C(Cl)(Cl)Cl (configuration not stated) | n | 45 | n | n | n | n | n
O=C(CCCCl)Oc1ccc2cc(-c3ccc4ccccc4n3)c(=O)oc2c1 | n | n | 32 | n | n | n | u
CC(C(=O)N1CC2(C)CC1CC(C)(C)C2)N1C(=O)c2ccccc2C1=O (configuration not stated) | n | 46 | n | n | n | n | n
